{"source": "PubChem BioAssay (NCI)", "note": "The panel holds about 83,000 compounds, 20% with a hit somewhere; the sample as a whole holds those more often.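 Results are percent growth after 48 hours of single-concentration exposure. 100 means growth as in untreated cells, lower positive values show inhibition; negative values down to -100 show cell death.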 A number with no mark means an inactive call. Activity calls are given as the source filed them. How the source made its calls: active means growth percent below 10; inactive means the rest.", "data": [{"system": "HL-60(TB) leukemia", "assay": "NCI-60 one-dose screen, 48 h (100 = growth as untreated, 0 = no growth, -100 = all killed)", "conditions": "10 µM unless noted", "values": [{"molecule": "COc1ccc2c(c1)c(-c1nonc1-c1cn(C)c3ccccc13)cn2C", "growth": "2.88% (active)"}, {"molecule": "Nc1nc2cc(O)ccc2n2cc3c(F)cccc3c12", "growth": "21.7%"}, {"molecule": "Cc1nc(-c2ccccc2)cc2c(O)c(C(=O)N/N=C/c3ccc(N(C)C)cc3)[nH]c(=O)c12", "growth": "116%"}]}]}
